# In the library only some 4.9% were active in any assay of this set; here they are far more common.
# tim23-1 inh: inhibits growth of tim23-1 mutant yeast; S. cerevisiae tim23-1 growth, BacTiter-Glo luminescence, 24 h; inhibition, % at 20 µM; 330,000 compounds, 1.3% hits; AID 463212;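 active means growth inhibition of the mutant yeast at or above 50%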;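 further: temperature-sensitive mutant grown at 25 °C; plate controls were DMSO-treated mutant yeast for no effect and medium wells lacking yeast for full effect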
# SKKanGAS inh: blocks kanamycin growth of S. pyogenes SKKanGAS strain | BacTiter-Glo, 6 h | inhibition, % at 7.5 µM | 300,000 compounds, 1.3% hits;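 active means mean replicate score, as percent of positive control median, at least 50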;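 further: strain carries kanamycin resistance gene driven by streptokinase promoter and grows in 40 µg/ml kanamycin; loss of luminescence reflects streptokinase promoter inhibition or plain growth inhibition; 0% = median of DMSO wells and 100% = positive control at its reference dose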
# TIM10 inh: TIM10 yeast growth inhibition | S. cerevisiae TIM10 strain growth, BacTiter-Glo luminescence, 24 h | inhibition, % at 10 µM | 330,000 compounds, 1.4% hits;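 active means inhibition of 40% or more at the single tested concentration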;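 further: wild-type TIM10 isogenic control strain grown at permissive 25 °C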
# NALP3 yeast inh: blocks the NALP3 inflammasome reconstituted in yeast; Yeast reconstituted NLRP3/ASC/caspase-1, beta-gal luminescence, 24 h; inhibition, % at 10 µM; 330,000 compounds, 0.39% hits;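 active means inhibition of 50% or more; inactive means inhibition below 50%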;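 further: plate controls were induced DMSO wells for no effect and uninduced yeast grown without galactose for full effect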
# tim10-1 inh: growth inhibitors of tim10-1 mutant yeast; S. cerevisiae tim10-1 ts strain growth, BacTiter-Glo, 24 h; inhibition, % at 20 µM; 330,000 compounds, 2.2% hits;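 active means inhibition of at least 40%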;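 further: mutant grown at 25 °C; 0% = DMSO wells with yeast and 100% = wells holding no yeast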
# NALP1 yeast inh: NALP1 inhibition | S. cerevisiae NALP1/ASC/caspase-1 growth, X-gal OD620, 72 h | 280,000 compounds, 0.61% hits | inhibition, % at 10 µM; in the data active means inhibition mostly above about 24%, no sharp cut-off; inactive means mostly below about 32%
# The depositor's hits bear a star; · = no result shown.
SMILES,tim23-1 inh,SKKanGAS inh,TIM10 inh,NALP3 yeast inh,tim10-1 inh,NALP1 yeast inh
CCc1nnc(NC(=O)c2ccc(S(=O)(=O)N3CCCc4ccccc43)cc2)o1,22,86*,36,-3,32,18
Cc1[nH]n(-c2ccccc2)c(=O)c1N=Nc1nccs1,13,94*,6,25,1,-18
Cc1nc2c(C#N)c(-c3ccc(Cl)cc3)ccn2n1,-12,-1,-17,0,-2,3
Cn1cc(CN2CCN(c3ccccc3)CC2)c2ccccc21,10,5,15,13,22,26*
COc1ccc(C(=O)N(Cc2sccc2C)C2CCS(=O)(=O)C2)cc1 (stereo unspecified),15,-5,5,5,21,26*
CCOC(=O)CC(NC(=O)CCS(=O)(=O)c1ccc2c(c1)n(C)c(=O)c(=O)n2C)c1ccc(C)cc1 (stereo unspecified),-9,59*,13,0,-8,11
Cc1cc(C)c(NC(=O)C2CCCCN2C)c(C)c1 (stereo unspecified),8,-3,-6,5,-7,40*
COc1ccc(C(CCNCc2ccc(F)cc2)c2ccc(F)cc2)cc1 (stereo unspecified),32,-4,20,35,0,68*
CSCCC(NC(=O)COc1ccccc1)C(=O)N1CCN(C(C)=O)CC1 (stereo unspecified),10,-2,5,-4,1,18
C/C(=N/NC(=O)c1cc(-c2ccccc2)nc2c(Cl)cccc12)c1cccnc1,21,90*,6,17,14,11
CS(=O)(=O)c1ccccc1-c1nnc(NC(=O)c2ccco2)o1,5,2,-2,5,21,·
Cc1cc(C)c2cccc(N)c2n1,10,-10,15,24,18,11
OC(CN1CCCCC1)Cn1c2ccc(Cl)cc2c2cc(Cl)ccc21 (stereo unspecified),-22,5,-26,18,-10,49*
COc1ccc(Cc2nn3c(-c4ccccc4OC)nnc3s2)cc1,-5,4,-31,-1,-13,1
CCCC(=O)NC(c1ccco1)c1cc([N+](=O)[O-])c2cccnc2c1O (stereo unspecified),-10,54*,2,17,-5,2
COc1cccc(C(=O)Nc2nc(-c3ccccc3)c(-c3ccccc3)o2)c1,-1,92*,12,-65,31,2
Cc1nnc2n(-c3ccccc3)c(=O)c3c4c(sc3n12)COC(C(C)C)C4 (stereo unspecified),-11,-1,9,17,-1,·
CCC(=O)Nc1nc2ccccc2n1CCN1CCOCC1,3,-3,1,11,10,6
CCOC(=O)C1=C(C)N(C[C@@H]2CC[C@@H](Cc3ccc(-c4ccccc4)cc3)O2)C(=O)NC1C1CC1 (stereo partly specified),31,·,-6,·,15,·
O=C1C(Cl)=C(N2CCCCC2)C(=O)C(Cl)=C1c1cnc(N2CCCCC2)s1,-4,42,20,13,29,-39
CC(C)=CCC12Oc3cc(O)ccc3C1(O)Oc1cc3c(c(O)c1C2=O)C=CC(C)(C)O3 (stereo unspecified),47,105*,20,13,-16,·
NCCC(=O)NC[C@H]1O[C@@H](n2cnc3c(N)ncnc32)[C@H](O)[C@@H]1O,22,·,-13,·,-4,·
CC1CCc2nc(NC(=O)C3CC3)sc2C1 (stereo unspecified),40,-1,17,-17,36,24
CCCCNc1c(-c2ccc(SC(C)CC)c(OC)c2)nc2ccc(C)cn12 (stereo unspecified),-1,72*,0,25,34,·
CC(C)(Cl)C1Cc2cc3ccc(=O)oc3cc2O1 (stereo unspecified),7,-2,8,9,-1,24*
CCC(NC(=O)CCc1c(C)c2cc3c(C)c(C)oc3cc2oc1=O)C(=O)N[C@@H](Cc1ccccc1)C(=O)O (stereo partly specified),12,61*,-9,13,11,-4
CC(C)c1ccc(OC(=O)c2ccc3c(=O)n4c(nc3c2)CCC4)cc1,-1,80*,6,7,17,·
COc1ccc(N2Cc3ccccc3C2=O)cc1,15,13,-8,43,-18,17
Cc1ccc(S(=O)(=O)N2CCN(S(=O)(=O)N3CCOCC3)CC2)c(C)c1,13,0,4,-2,2,43*
Cc1nc2ccccn2c1C(=O)NN,9,-9,-16,10,5,28

# High-throughput results as filed in PubChem BioAssay.
